Data on five compounds can be found in PubChem BioAssay (EPA / NIEHS).

Experiment [1] is described as follows: ATG_TCF_b_cat_CIS: Attagene CIS-FACTORIAL HepG2 Assay for human T-Cell-Factor with beta-catenin (TCF/b-cat) (AID 2282965; active = hit-call score of the fitted dose curve at least 0.9, where 1 is the maximum; inactive = score below 0.9). The settings on record: HepG2 TCF/beta-catenin cis-reporter transcription, actives raise or lower the signal. Summed up: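 Endogenous transcription factor activity is captured through cis-promoter reporter constructs transiently introduced into human HepG2 liver cells. Induced reporter mRNA is measured after 24 h and fitted bidirectionally relative to DMSO.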

The nature of experiment [2]: ATG_TAL_CIS: Attagene CIS-FACTORIAL HepG2 Assay for human TAL Basal Promoter (AID 2282966; active = hit-call score of the fitted dose curve at least 0.9, where 1 is the maximum; inactive = score below 0.9;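 note: background control endpoint measuring basal TAL promoter reporter mRNA not a specific factor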). The settings on record: HepG2 Attagene cis-factorial TAL promoter reporter; actives raise or lower the signal. Summed up: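 Endogenous transcription-factor activity is sensed in HepG2 cells through transfected cis-promoter reporter constructs. After 24 h dosing, reporter transcripts are quantified by RT-PCR and capillary electrophoresis. Gain or loss of signal is fitted relative to DMSO.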

The nature of experiment [3]: ATG_TGFb_CIS: Attagene CIS-FACTORIAL HepG2 Assay for human Transforming Growth Factor (TGF) (AID 2282967; active = hit-call score of the fitted dose curve at least 0.9, where 1 is the maximum; inactive = score below 0.9). The settings on record: HepG2 Attagene CIS TGFb reporter, mRNA transcription; actives raise or lower the signal. The method in brief:
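HepG2 cells transiently transfected with cis-promoter-driven multiple reporter units measure endogenous TF activity; reporter mRNA quantified at 24 h by RT-PCR, FAM labeling, HpaI digestion and capillary electrophoresis. Bidirectional fit vs DMSO.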

Experiment [4] in a line: ATG_VDRE_CIS: Attagene CIS-FACTORIAL HepG2 Assay for human Vitamin D Receptor Element (VDRE) (AID 2282968; active = hit-call score of the fitted dose curve at least 0.9, where 1 is the maximum; inactive = score below 0.9). Conditions: HepG2 VDRE cis-reporter transcription, actives raise or lower the signal. The method in brief:
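Measures endogenous factor activity through cis-element-driven reporter transcripts in transiently transfected HepG2. Cells are treated 24 h; reporter mRNA is quantified by RT-PCR and capillary electrophoresis; fitting is bidirectional.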

The target of experiment [5] is Nuclear receptor subfamily 1 group I member 3 (Homo sapiens) (UniProt Q14994). Briefly: ATG_CAR_TRANS: Attagene TRANS-FACTORIAL HepG2 Assay for human Constitutive Androstane Receptor (CAR) (AID 2282969).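 Note: activators raise reporter mRNA above DMSO so AC50 marks induction.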 The settings on record: HepG2 Attagene TRANS-FACTORIAL CAR reporter. The method in brief:
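Signal is reporter mRNA induction relative to DMSO, measured 24 h after dosing by RT-PCR with fluorescent primer extension and capillary electrophoresis. Human HepG2 liver cells carried transiently transfected chimeric NR-Gal4/GAL4-UAS reporter constructs.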

The target of experiment [6] is Estrogen receptor (Homo sapiens) (UniProt P03372). Briefly: ATG_ERa_TRANS: Attagene TRANS-FACTORIAL HepG2 Assay for human Estrogen Receptor alpha (ERa) (AID 2282970). The settings on record: HepG2 Attagene TRANS ERa GAL4 reporter, mRNA. Summed up: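 Transfected HepG2 cells carrying GAL4-UAS-driven reporter units were dosed for 24 hours. Total RNA was reverse-transcribed, reporter sequences PCR-amplified, FAM-labelled, HpaI-digested and resolved by capillary electrophoresis. Increases over DMSO control defined activity.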
Chain of Estrogen receptor (Homo sapiens) (P03372 whole entry, looked up, the tested form may be a part): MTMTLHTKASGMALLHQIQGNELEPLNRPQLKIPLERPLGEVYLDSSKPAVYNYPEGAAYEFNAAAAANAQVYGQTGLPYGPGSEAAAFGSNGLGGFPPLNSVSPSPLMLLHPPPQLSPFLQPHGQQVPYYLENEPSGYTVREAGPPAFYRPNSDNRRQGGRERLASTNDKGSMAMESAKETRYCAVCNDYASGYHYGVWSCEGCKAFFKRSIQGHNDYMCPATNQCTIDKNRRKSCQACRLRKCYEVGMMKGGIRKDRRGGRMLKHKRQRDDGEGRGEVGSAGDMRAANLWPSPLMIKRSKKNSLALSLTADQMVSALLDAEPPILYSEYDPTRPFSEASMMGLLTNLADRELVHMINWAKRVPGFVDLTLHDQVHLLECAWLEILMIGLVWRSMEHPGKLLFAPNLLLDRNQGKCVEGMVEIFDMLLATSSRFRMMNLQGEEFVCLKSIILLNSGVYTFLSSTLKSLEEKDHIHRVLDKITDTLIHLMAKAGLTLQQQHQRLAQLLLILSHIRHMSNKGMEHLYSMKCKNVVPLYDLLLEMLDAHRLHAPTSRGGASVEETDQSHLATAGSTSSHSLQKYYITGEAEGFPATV

In experiment [7] the target is Steroid hormone receptor ERR1 (Homo sapiens) (UniProt P11474). The experiment can be described thus: ATG_ERRa_TRANS: Attagene TRANS-FACTORIAL HepG2 Assay for human Estrogen-Related Receptor alpha (ERRa) (AID 2282971). The settings on record: HepG2 Attagene TRANS reporter, ERRa transactivation. Summed up:
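HepG2 cells were transiently transfected with multiple GAL4-UAS reporter units, then dosed with compound for 24 h. Total RNA was reverse-transcribed, reporter cDNA PCR-amplified and fluorescently labelled, and fragments resolved by capillary electrophoresis; induction was compared with DMSO.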

For experiment [8], the target named is X-box-binding protein 1 (Homo sapiens) (UniProt P17861). Briefly: ATG_Xbp1_CIS: Attagene CIS-FACTORIAL HepG2 Assay for human X-box Binding Protein 1 (XBP1) (AID 2282972; active = hit-call score of the fitted dose curve at least 0.9, where 1 is the maximum; inactive = score below 0.9). The settings on record: HepG2 XBP1 cis-element reporter, Attagene multiplex; actives raise or lower the signal. The method in brief:
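Changes in reporter transcript abundance, read by RT-PCR and capillary electrophoresis, reflect endogenous transcription factor activity. Transfected HepG2 cells received compound for 24 hours; DMSO defined baseline for bidirectional analysis.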

Experiment [9] can be described thus: ATG_GAL4_TRANS: Attagene TRANS-FACTORIAL HepG2 Assay for GAL4 (Internal Marker) (AID 2282976). The settings on record: HepG2 Attagene TRANS GAL4 internal marker reporter. Summed up: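 Fluorescence from capillary electrophoresis of labelled RT-PCR products quantifies reporter mRNA induction after 24 h dosing of HepG2 cells carrying transfected GAL4-UAS reporter transcription units. Vehicle DMSO serves as baseline.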

Experiment [10] addresses Estrogen-related receptor gamma (Homo sapiens) (UniProt P62508). Briefly: ATG_ERRg_TRANS: Attagene TRANS-FACTORIAL HepG2 Assay for human Estrogen-Related Receptor gamma (ERRg) (AID 2282977).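 Note: hits increase reporter signal over DMSO so potencies reflect activators.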 The settings on record: HepG2 Attagene TRANS reporter, ERRg transactivation. The method in brief: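 Exogenous NR-Gal4 chimera activity was assessed in HepG2 cells bearing transfected GAL4-UAS reporters. After 24 h dosing, total RNA underwent RT-PCR, fluorescent primer extension and HpaI digestion before capillary electrophoresis, with gain of signal scored against DMSO.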

Experiment [11] addresses Glucocorticoid receptor (Homo sapiens) (UniProt P04150). Briefly: ATG_GR_TRANS: Attagene TRANS-FACTORIAL HepG2 Assay for human Glucocorticoid Receptor (GR) (AID 2282978).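 Note: activators score as hits since higher reporter transcript over DMSO is fitted.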 The settings on record: HepG2 Attagene TRANS GR reporter, mRNA transcription. The method in brief:
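Transient MRTU transfection of HepG2 (GAL4-UAS reporters, exogenous NR-GAL4 chimeras), 24 h dosing. Readout: reporter transcript via RT-PCR + capillary electrophoresis fluorescence. Positive direction vs DMSO baseline.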

Experiment [12] deals with Bile acid receptor (Homo sapiens) (UniProt Q96RI1). Briefly: ATG_FXR_TRANS: Attagene TRANS-FACTORIAL HepG2 Assay for Farnesoid X Receptor (FXR) (AID 2282979).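 Note: hits raise reporter mRNA above DMSO so AC50 marks FXR activation.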 The settings on record: HepG2 Attagene TRANS FXR-GAL4 reporter transcription. Summed up: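 Chimeric FXR-GAL4 activity in transiently transfected human HepG2 liver cells is scored as induction of reporter mRNA after 24 h of dosing. Detection uses RT-PCR with fluorescent labelling and capillary electrophoresis, with DMSO serving as baseline.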
Chain of Bile acid receptor (Homo sapiens) (Q96RI1 whole entry, looked up, the tested form may be a part): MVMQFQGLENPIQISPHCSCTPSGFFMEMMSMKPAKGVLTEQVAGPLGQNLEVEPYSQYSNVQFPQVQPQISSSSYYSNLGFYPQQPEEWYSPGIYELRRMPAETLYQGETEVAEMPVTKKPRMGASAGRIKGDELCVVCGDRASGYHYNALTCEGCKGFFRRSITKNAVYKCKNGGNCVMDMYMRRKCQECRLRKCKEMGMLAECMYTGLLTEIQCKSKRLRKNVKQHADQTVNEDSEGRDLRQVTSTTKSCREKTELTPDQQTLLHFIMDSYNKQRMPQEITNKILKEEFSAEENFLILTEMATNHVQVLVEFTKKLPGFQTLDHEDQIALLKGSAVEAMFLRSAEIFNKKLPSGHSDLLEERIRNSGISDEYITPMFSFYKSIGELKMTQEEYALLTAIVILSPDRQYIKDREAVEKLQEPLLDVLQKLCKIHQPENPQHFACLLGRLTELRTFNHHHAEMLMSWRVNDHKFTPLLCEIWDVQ

A short description of experiment [13]: ATG_M_32_TRANS: Attagene TRANS-FACTORIAL HepG2 Assay for M32 Transcription Factor (Internal Marker) (AID 2282984).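 Note: transcript level of a background control reporter unit measured by RT-PCR and capillary electrophoresis.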 Conditions: HepG2 Attagene TRANS M32 internal marker reporter. The method in brief: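 Cell-based TRANS-format assay in HepG2: exogenous chimeric GAL4 reporter units transiently expressed, compounds applied 24 h. Reporter mRNA detected by RT-PCR plus capillary electrophoresis; this readout is an internal background marker.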

For experiment [14], the target named is Nuclear receptor subfamily 4 group A member 2 (Homo sapiens) (UniProt P43354). Briefly: ATG_NURR1_TRANS: Attagene TRANS-FACTORIAL HepG2 Assay for human Nuclear Receptor Related Protein 1 (NURR1) (AID 2282985). The settings on record: HepG2 Attagene TRANS reporter, mRNA readout. The method in brief: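 Measures transcriptional activation by an exogenous NR-Gal4 chimera in transfected HepG2 liver cells. After 24 h, reporter RNA is reverse-transcribed, amplified and resolved by capillary electrophoresis; DMSO defines baseline.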

Experiment [15] concerns the target Oxysterols receptor LXR-beta (Homo sapiens) (UniProt P55055). Briefly: ATG_LXRb_TRANS: Attagene TRANS-FACTORIAL HepG2 Assay for human Liver X Receptor beta (LXRb) (AID 2282981). The settings on record: HepG2 Attagene TRANS GAL4-LXRb reporter, mRNA. Summed up: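 After 24 h of chemical treatment, transfected HepG2 cells yield total RNA; reporter cDNA is PCR-amplified, FAM-labelled, HpaI-cut and run on capillary electrophoresis. Signal reflects chimeric LXRb-Gal4 activity on GAL4-UAS reporters.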

The target in experiment [16] is Hepatocyte nuclear factor 4-alpha (Homo sapiens) (UniProt P41235). The experiment can be described thus: ATG_HNF4a_TRANS: Attagene TRANS-FACTORIAL HepG2 Assay for human Hepatocyte Nuclear Factor 4 alpha (HNF4a) (AID 2282982). Conditions: HepG2 HNF4a transactivation reporter, mRNA readout. The method in brief: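 Multiplexed reporter assay: transfected HepG2, 24 h exposure, total RNA → oligo(dT) RT → PCR → 6-FAM extension → HpaI digest → CE fluorescence. DMSO = negative control.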

Experiment [17] can be described thus: ATG_M_06_TRANS: Attagene TRANS-FACTORIAL HepG2 Assay for M06 Transcription Factor (Internal Marker) (AID 2282983). The settings on record: HepG2 Attagene TRANS M06 internal marker reporter. The method in brief:
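Human liver HepG2 cells bearing transiently transfected chimeric NR-GAL4 reporter units were treated with chemicals for 24 h. Total RNA was reverse-transcribed, reporter sequences amplified and labelled, then quantified by capillary electrophoresis. Activity was fitted upward relative to DMSO.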

The target of experiment [18] is Androgen receptor (Homo sapiens) (UniProt P10275). The experiment can be described thus: ATG_AR_TRANS: Attagene TRANS-FACTORIAL HepG2 Assay for human Androgen Receptor (AR) (AID 2282973). The settings on record: HepG2 Attagene TRANS-FACTORIAL AR reporter transcription. Summed up: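 Transfected HepG2, 24 h treatment, chimeric NR-Gal4 driving GAL4-UAS reporters. mRNA induction by RT-PCR/capillary electrophoresis fluorescence; DMSO as negative control and baseline.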
Chain of Androgen receptor (Homo sapiens) (P10275 whole entry, looked up, the tested form may be a part): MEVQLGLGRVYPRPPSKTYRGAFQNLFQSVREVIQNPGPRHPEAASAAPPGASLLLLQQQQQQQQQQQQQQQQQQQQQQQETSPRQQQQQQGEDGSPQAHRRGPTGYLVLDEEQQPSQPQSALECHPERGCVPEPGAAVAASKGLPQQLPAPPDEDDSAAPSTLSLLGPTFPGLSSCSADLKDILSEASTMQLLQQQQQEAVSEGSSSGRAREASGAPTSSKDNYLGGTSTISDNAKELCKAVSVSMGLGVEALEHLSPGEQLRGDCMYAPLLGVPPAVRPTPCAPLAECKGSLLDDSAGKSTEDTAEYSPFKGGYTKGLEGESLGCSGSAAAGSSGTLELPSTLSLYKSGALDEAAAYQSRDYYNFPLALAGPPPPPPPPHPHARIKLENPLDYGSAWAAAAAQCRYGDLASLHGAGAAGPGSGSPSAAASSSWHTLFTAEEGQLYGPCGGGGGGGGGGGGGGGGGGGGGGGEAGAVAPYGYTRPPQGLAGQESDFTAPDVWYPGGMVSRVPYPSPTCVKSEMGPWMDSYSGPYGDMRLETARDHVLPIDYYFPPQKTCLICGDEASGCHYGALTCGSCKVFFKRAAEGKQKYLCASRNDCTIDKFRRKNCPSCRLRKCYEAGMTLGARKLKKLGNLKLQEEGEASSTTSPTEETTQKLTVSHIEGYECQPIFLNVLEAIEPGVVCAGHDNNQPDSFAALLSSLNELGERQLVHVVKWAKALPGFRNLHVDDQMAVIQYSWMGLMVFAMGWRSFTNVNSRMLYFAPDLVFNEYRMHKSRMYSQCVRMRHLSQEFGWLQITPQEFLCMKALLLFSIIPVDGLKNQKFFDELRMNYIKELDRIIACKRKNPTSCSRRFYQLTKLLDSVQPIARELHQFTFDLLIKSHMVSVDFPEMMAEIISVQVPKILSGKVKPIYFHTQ

The nature of experiment [19]: ATG_M_19_TRANS: Attagene TRANS-FACTORIAL HepG2 Assay for M19 Transcription Factor (Internal Marker) (AID 2282974). The settings on record: HepG2 Attagene TRANS-FACTORIAL M19 internal marker reporter. The method in brief:
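24 h chemical exposure of transiently transfected HepG2 (MRTU library). RNA → oligo(dT) RT → PCR → 6-FAM labelling → HpaI cut → CE fluorescence. Positive-direction fit vs DMSO baseline; background internal-marker readout.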

Results filed as inconclusive are left out. Activity calls are given as the source filed them. Rule for the calls, unless noted: active = hit-call score of the fitted dose curve at least 0.9, where 1 is the maximum; inconclusive = response in the unintended direction; inactive = score below 0.9.

Chain of Steroid hormone receptor ERR1 (Homo sapiens) (P11474 whole entry, looked up, the tested form may be a part): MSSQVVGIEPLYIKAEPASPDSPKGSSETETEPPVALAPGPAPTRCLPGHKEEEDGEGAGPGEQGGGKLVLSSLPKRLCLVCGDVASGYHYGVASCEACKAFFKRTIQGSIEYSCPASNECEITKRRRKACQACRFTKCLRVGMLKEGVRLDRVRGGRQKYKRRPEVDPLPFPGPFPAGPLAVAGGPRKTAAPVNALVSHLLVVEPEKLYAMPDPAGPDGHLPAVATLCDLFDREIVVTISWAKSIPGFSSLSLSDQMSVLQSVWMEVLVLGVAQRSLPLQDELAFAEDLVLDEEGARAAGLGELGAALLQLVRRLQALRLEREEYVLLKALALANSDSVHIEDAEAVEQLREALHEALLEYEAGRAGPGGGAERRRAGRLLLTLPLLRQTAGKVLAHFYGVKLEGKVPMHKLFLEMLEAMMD
Chain of Glucocorticoid receptor (Homo sapiens) (P04150 whole entry, looked up, the tested form may be a part): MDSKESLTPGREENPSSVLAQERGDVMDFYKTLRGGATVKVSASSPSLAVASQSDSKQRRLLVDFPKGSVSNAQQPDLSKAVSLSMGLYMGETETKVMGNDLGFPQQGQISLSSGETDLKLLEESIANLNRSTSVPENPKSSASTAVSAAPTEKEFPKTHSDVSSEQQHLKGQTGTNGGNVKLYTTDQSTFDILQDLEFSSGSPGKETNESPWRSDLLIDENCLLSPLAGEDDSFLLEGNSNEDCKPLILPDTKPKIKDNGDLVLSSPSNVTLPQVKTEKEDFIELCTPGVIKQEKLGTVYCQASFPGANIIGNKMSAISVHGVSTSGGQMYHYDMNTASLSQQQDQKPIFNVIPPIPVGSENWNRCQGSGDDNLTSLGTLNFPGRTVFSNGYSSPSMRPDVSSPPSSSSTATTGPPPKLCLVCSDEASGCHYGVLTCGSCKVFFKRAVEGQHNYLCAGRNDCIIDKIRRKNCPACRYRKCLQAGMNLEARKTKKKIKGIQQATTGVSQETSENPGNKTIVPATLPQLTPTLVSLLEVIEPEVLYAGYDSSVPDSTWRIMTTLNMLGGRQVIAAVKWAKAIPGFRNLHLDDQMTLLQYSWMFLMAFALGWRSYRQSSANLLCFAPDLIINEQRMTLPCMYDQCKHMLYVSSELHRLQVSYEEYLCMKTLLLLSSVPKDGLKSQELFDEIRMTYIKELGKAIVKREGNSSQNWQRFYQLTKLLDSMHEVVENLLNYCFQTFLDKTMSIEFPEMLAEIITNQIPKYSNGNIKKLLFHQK
Chain of Estrogen-related receptor gamma (Homo sapiens) (P62508 whole entry, looked up, the tested form may be a part): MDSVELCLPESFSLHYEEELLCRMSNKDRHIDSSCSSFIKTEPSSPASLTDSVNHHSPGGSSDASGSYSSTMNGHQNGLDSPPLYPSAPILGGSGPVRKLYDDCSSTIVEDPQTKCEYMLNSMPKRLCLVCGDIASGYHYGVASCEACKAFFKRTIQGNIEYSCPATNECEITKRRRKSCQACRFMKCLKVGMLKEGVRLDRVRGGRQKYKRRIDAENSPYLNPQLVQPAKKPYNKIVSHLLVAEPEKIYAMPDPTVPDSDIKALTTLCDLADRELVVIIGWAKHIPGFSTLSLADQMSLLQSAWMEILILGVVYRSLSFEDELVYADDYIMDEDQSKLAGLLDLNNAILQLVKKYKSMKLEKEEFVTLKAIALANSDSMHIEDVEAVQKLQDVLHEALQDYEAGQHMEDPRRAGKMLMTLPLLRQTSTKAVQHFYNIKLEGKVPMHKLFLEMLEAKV
Chain of Oxysterols receptor LXR-beta (Homo sapiens) (P55055 whole entry, looked up, the tested form may be a part): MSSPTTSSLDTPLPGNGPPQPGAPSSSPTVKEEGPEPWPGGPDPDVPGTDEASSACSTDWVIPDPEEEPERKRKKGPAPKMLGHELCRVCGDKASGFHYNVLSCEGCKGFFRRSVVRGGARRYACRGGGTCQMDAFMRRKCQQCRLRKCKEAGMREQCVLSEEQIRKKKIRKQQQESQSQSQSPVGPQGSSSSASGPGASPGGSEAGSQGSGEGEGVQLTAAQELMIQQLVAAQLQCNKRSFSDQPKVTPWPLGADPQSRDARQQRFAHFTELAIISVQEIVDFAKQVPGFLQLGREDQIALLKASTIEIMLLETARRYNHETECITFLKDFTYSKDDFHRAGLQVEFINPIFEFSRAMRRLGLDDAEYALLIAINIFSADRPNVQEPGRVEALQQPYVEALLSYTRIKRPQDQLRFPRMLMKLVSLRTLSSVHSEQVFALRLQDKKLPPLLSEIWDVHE
Chain of X-box-binding protein 1 (Homo sapiens) (P17861 whole entry, looked up): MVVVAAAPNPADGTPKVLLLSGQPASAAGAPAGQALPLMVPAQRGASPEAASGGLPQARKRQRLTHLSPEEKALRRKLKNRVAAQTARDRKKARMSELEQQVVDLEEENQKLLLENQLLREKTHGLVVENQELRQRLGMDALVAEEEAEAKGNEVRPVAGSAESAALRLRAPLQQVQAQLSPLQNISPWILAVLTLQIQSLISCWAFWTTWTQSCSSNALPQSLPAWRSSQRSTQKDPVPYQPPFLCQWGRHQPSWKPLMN
Chain of Nuclear receptor subfamily 1 group I member 3 (Homo sapiens) (Q14994 whole entry, looked up, the tested form may be a part): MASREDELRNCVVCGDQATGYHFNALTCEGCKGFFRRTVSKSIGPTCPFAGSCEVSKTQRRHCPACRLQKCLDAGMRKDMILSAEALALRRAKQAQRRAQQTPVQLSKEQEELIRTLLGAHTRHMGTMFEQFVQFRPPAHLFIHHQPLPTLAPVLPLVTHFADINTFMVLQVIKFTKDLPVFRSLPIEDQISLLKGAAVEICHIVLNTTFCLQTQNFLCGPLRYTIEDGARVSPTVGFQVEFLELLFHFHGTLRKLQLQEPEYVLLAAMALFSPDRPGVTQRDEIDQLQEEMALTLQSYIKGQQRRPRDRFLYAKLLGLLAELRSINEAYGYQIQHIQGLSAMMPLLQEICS

Regarding `CC(C)(C)c1ccccc1OP(=O)(Oc1ccccc1)Oc1ccccc1`, the compound was called inactive in experiment [1], in experiment [2], in experiment [3], in experiment [4], in experiment [5] and in experiment [7]. For the same compound, the outcome in [8], in [9], in [10], in experiment [11], in experiment [12] and in experiment [13] was inactive. Besides, the results for the concentration at half-maximal activity (AC50) in experiment [6] and in [14] were 5.03 µM (active) and 57.4 µM (active), respectively.
For the compound `O=NN1CCCC1`, the call in experiment [1], in [2], in experiment [3], in experiment [4], in experiment [5] and in [6] was inactive. Further, the compound was called inactive in experiment [8], in experiment [9], in experiment [11], in [15], in experiment [16] and in experiment [13].
For the compound `Nc1ccc2ccccc2c1`, the outcome in [1], in experiment [2], in [3], in experiment [4], in experiment [5] and in [6] was inactive. Besides, the result in [7], in experiment [8], in experiment [9], in [10], in experiment [15] and in experiment [17] was inactive. Also, the compound was called inactive in experiment [13].
Take `CCOP(=S)(OCC)SCS(=O)(=O)CC`: the compound was classed as inactive in experiment [1], in experiment [2], in [3], in experiment [4], in [5] and in [6]. The compound was classed as inactive in experiment [7], in experiment [8], in [18], in [19], in experiment [9] and in experiment [11]. Moreover, the outcome in [12], in [15], in experiment [17] and in experiment [13] was inactive.
As for `O=c1ssc(Cl)c1Cl`, the AC50 (commonly the concentration at which the activity in the assay is half-maximal) in experiment [1] was 53 µM (active); in experiment [4], 52.6 µM (active); in experiment [8], 45.8 µM (active). Besides, the compound was called inactive in experiment [2], in [3], in experiment [5], in experiment [6], in experiment [10] and in experiment [15]. Besides, the compound was called inactive in [17] and in experiment [13].
